Assay outcomes as filed in PubChem.
AddAB inh: growth inhibition of E. coli expressing H. pylori AddAB, primary screen, AddAB inhibitor project, absorbance | 0.29% of 330,000 active | inhibition, % at 11.9 µM; in the data active = inhibition above about 12%
Tat export inh: E. coli Tat export inhibitors, primary screen, MC4100, TorA-mCherry reporter, fluorescence, single point; inhibition, % at 10 µM; 0.036% of 340,000 active;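 active = mean replicate inhibition at least 50% and at least half of replicates individually reaching 50%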;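 also: exported cargo escapes ClpAP degradation while cytoplasmic cargo is degraded and loses fluorescence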
E coli growth-1: E. coli growth inhibition, primary screen, OD600 | AID 1053175, 2014 | 0.21% of 330,000 active | OD600 absorbance (no concentration beside the values) | Escherichia coli growth, 23 h; active compounds read low;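 active = OD600 absorbance below the run mean of sample wells minus 3.6 SD, in any replicate, cut at about 0.56 in these data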
E coli growth-2: E. coli V3065 growth inhibition, primary screen, counter-screen for AddAB inhibitor project, absorbance, OD600 | AID 449728, 2010 | inhibition, % at 11.9 µM | 18 h | 0.27% of 330,000 active;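 active = inhibition above the campaign's mean inhibition across all tested compounds plus 3 SD, cut at about 9.9% in these data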;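 also: uninfected addAB+ strain grown without phage in ampicillin broth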
PfHsp90 set2: growth inhibition of PfHsp90-expressing yeast, primary screen, antimalarial PfHsp90 inhibitor project, S. cerevisiae, BacTiter-Glo luminescence, single point, set 2. BacTiter-Glo ATP, 48 h; yeast lacking PDR1 and PDR3 efflux regulators. inhibition, % at 9.4 µM. 0.32% of 310,000 active. AID 504621, 2011;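 active = every replicate shows inhibition above about 80%, whatever the replicate mean, limit read from the data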
phage Ecoli inh: growth loss of phage-infected E. coli, primary screen, RecBCD inhibitor project, absorbance, with phage, HTS; inhibition, % at 11.9 µM; AID 651602, 2012; 0.26% of 360,000 active; in the data active = inhibition above about 11%
AddAB conf: growth loss of phage-infected E. coli expressing H. pylori AddAB, confirmation, AddAB inhibitor project, absorbance, E. coli V3065, T4 phage, triplicate | OD; T4 phage with gene 2 nonsense mutations | shares compounds with AddAB inh | 64% of 880 active | AID 488942, 2010 | inhibition, % at 11.9 µM;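 active = mean inhibition above a set limit taken from the earlier primary screen, cut at about 13% in these data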;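 also: higher means less bacterial growth since AddAB block lets phage replicate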
RecBCD counter: growth loss of RecBCD+ E. coli with mutant T4 phage, counter-screen for AddAB inhibitor project, absorbance, V66 E. coli; shares compounds with AddAB inh; OD growth; inhibition, % at 11.9 µM; 73% of 880 active;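 active = mean inhibition above the mean of solvent-only control wells plus 3 SD, cut at about 4% in these data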;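 also: optical density read after an 18 h incubation at 37 °C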
Bact viability: bacterial viability inhibition counter-screen, confirmation, counter-screen for AddAB inhibitor project, absorbance; shares compounds with AddAB inh; absorbance (AddAB counterscreen); inhibition, % at 11.9 µM; 35% of 880 active; in the data active = inhibition above about 25%
RecBCD conf: growth loss of phage-infected RecBCD+ E. coli, confirmation, RecBCD inhibitor project, absorbance, E. coli V66, T4 gene 2 phage. shares compounds with phage Ecoli inh. E. coli V66 + T4 2- phage, growth OD. inhibition, % at 11.9 µM. 45% of 890 active. AID 651982, 2013;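 active = mean inhibition over triplicates exceeding the hit threshold derived in the original primary screen, cut at about 11% in these data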
Ecoli viability: E. coli viability inhibition, counter-screen for RecBCD inhibitor project, absorbance, high throughput; 29% of 890 active; absorbance (OD) growth; inhibition, % at 11.9 µM; shares compounds with phage Ecoli inh; AID 651983, 2013; in the data active = inhibition above about 20%;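 also: E. coli strain V66 grown with compound alone and no phage infection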
AddAB phage OD: growth loss of phage-infected AddAB-carrying E. coli, confirmation, counter-screen for RecBCD inhibitor project, absorbance, E. coli V3065, T4 phage; 45% of 890 active; E. coli expressing H. pylori AddAB + T4 phage, OD growth; gene 2 mutant T4, recBCD-deleted host; shares compounds with phage Ecoli inh; inhibition, % at 11.9 µM;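 active = mean inhibition above the solvent-only control wells' mean plus 3 SD, cut at about 22% in these data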;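 also: higher means less bacterial growth from phage killing when AddAB is blocked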
A number is an active result; n = inactive; u = inconclusive; x = no result given; + = active, no number. Hits are enriched below; roughly 0.69% of the tested compounds scored in any of these assays.

SMILES | AddAB inh | Tat export inh | E coli growth-1 | E coli growth-2 | PfHsp90 set2 | phage Ecoli inh | AddAB conf | RecBCD counter | Bact viability | RecBCD conf | Ecoli viability | AddAB phage OD
COc1ccc(Br)cc1C=NNC(=O)c1ccc(COc2ccc3c(c2)CCC3)o1 | x | x | n | x | x | x | x | x | x | x | x | x
O=[N+]([O-])c1ccc(C=NNc2nc3ccccc3o2)cc1 | x | x | n | x | x | x | x | x | x | x | x | x
Oc1ccc2ccccc2c1N=Nc1ccccn1 | 26 | n | n | 31 | 125 | 27 | 27 | 25 | n | 23 | 27 | 30
O=C(Cc1ccc2c(c1)OCO2)NN=Cc1ccc([N+](=O)[O-])o1 | 27 | n | n | 9.9 | x | 13 | 99 | 8.4 | n | n | n | 37
CCCC(=O)NC(c1ccc(C(C)C)cc1)c1ccc2cccnc2c1O (configuration not stated) | 26 | n | x | 27 | n | 21 | 21 | 19 | n | 14 | n | n
O=c1c(Cl)c(Nc2cccc(Cl)c2)cnn1-c1nc2ccccc2s1 | n | n | n | n | n | n | x | x | x | x | x | x
O=[N+]([O-])c1cc(Cl)c2cccnc2c1O | 68 | n | 0.067 | 62 | n | 52 | 63 | 70 | 63 | 78 | 79 | 63
C[C@H]1COc2c(N3CCN(C)CC3)c(F)cc3c(=O)c(C(=O)O)cn1c23 | 98 | 148 | x | 99 | n | 100 | 102 | 101 | 102 | 104 | 106 | 106
Cc1ccc(S(=O)(=O)N(CC(=O)NN=Cc2cccc(Cl)c2)c2cccc3cccnc23)cc1 | x | x | n | x | x | x | x | x | x | x | x | x
CCOc1ccc(NC(=O)Nc2cc(OCC(F)(F)F)cc(OCC(F)(F)F)c2)cc1 | n | n | n | n | n | n | x | x | x | x | x | x
Cc1cccc(NC(=O)NNC(=O)c2cc3ccccc3cc2O)c1C | 13 | n | x | 12 | n | 12 | n | 12 | n | n | n | n
Cc1nc2ccccn2c1C(=O)N/N=C/c1ccc([N+](=O)[O-])o1 | n | n | x | n | n | n | x | x | x | x | x | x
O=c1cc(-c2ccccc2)cc(-c2ccccc2)n1O | 17 | n | 0.43 | 21 | + | 19 | n | 15 | n | n | n | n
CCOCCCNc1ncnc2c1[nH]c1ccccc12 | n | n | n | n | n | n | x | x | x | x | x | x
Cc1cc(C)c2c(N=NN3CCCCC3)[nH]nc2n1 | 98 | n | n | 89 | 110 | 14 | 91 | 7.7 | 43 | n | n | 53
O=[N+]([O-])c1ccc(-c2ccn[nH]2)o1 | 100 | u | 0.062 | 100 | n | 98 | 102 | 100 | 101 | 105 | 106 | 106
CCc1cc(C(=O)Cc2ccccn2)c(O)cc1O | n | n | n | n | n | n | x | x | x | x | x | x
CCN1C(=O)C2C(c3ccc(-c4ccc(C(C)=O)cc4)cc3)N3CCC[C@@]3(C(=O)OC)C2C1=O (some centres not stated) | x | x | n | x | x | x | x | x | x | x | x | x
CCn1cc(C(=O)NCCCO)c(=O)c2cc(F)c(N3CCN(C)CC3)cc21 | 99 | 94 | 0.071 | 99 | n | 100 | 100 | 99 | 100 | 99 | 100 | 98
Cc1ccccc1NC(=O)NNC(=O)c1ccc2ccccc2c1O | n | n | n | n | n | n | x | x | x | x | x | x
CCOC(=O)C1=C(CC)Nc2ccccc2N=C1NC(=O)c1ccc(S(=O)(=O)N2CCCC2)cc1 | n | n | n | n | n | n | x | x | x | x | x | x
CC(C)(C)Nc1nc(Cl)nc(Nc2ccccc2)n1 | n | n | n | n | n | n | x | x | x | x | x | x
CCCCCC(=O)NN=C(C)c1ccc(NC(=O)c2ccco2)cc1 | x | x | n | x | x | x | x | x | x | x | x | x
COc1ccc(-c2csc(N=C(N)N)n2)cc1 | n | n | n | n | n | n | x | x | x | x | x | x
O=C(N/N=C/c1ccc(O)c(O)c1O)/C(=C/c1ccc([N+](=O)[O-])cc1)NC(=O)c1ccccc1 | 16 | n | x | 20 | n | 15 | n | 9.5 | n | n | n | n
SMILES | AddAB inh | Tat export inh | E coli growth-1 | E coli growth-2 | PfHsp90 set2 | phage Ecoli inh | AddAB conf | RecBCD counter | Bact viability | RecBCD conf | Ecoli viability | AddAB phage OD
CC(C)CC1NC(=O)C(C(C)C)NC(=O)c2cc([N+](=O)[O-])cc(I)c2NCCC(C(N)=O)NC1=O (configuration not stated) | x | x | n | x | x | x | x | x | x | x | x | x
O=C(CNC(=O)c1ccccc1)N/N=C/c1ccc([N+](=O)[O-])o1 | 28 | n | x | 23 | n | 20 | 98 | 10 | 29 | 15 | n | 82
O=C(O)CN1C(=O)C2C3CC(C2C1=O)C1C(c2ccccc2)c2sc(=O)[nH]c2SC31 (configuration not stated) | n | n | n | n | n | n | x | x | x | x | x | x
O=C(N/N=C/c1ccc(O)cc1O)C(=O)N/N=C/c1ccc(O)cc1O | 28 | n | x | 30 | n | 22 | 22 | 24 | n | 19 | 21 | 29
CCN(CC)N=Nc1[nH]nc2nc(C)cc(C)c12 | 35 | n | 0.56 | 87 | 110 | 14 | 93 | 9.3 | 51 | n | n | 76
O=C1C(=Cc2ccncc2)CCCc2ccccc21 | x | x | x | x | x | n | x | x | x | x | x | x
Cc1onc(-c2ccccc2)c1C(=O)NN=Cc1ccco1 | x | x | n | x | x | x | x | x | x | x | x | x
Cc1ccc(-c2nc3c(Cl)cc(Cl)cc3c(=O)n2O)cc1 | 12 | n | n | 15 | n | 12 | 16 | 14 | n | n | n | n
O=C(NNC(=O)C1CCN(S(=O)(=O)c2ccc(Cl)cc2)CC1)c1ccccc1O | 12 | n | x | n | n | 12 | n | 7.3 | n | n | n | n
Cc1ccc(S(=O)(=O)CCC(=O)NNC(=O)CN(C)S(=O)(=O)c2ccc(C)cc2)cc1 | n | n | n | n | n | n | x | x | x | x | x | x
CCOC1OC(C(=O)N2CCOCC2)=CC(C2CCCCC2)C1CCCO (configuration not stated) | x | x | n | x | x | x | x | x | x | x | x | x
O=c1c2ccc(Cl)cc2nc(-c2cccc(C(F)(F)F)c2)n1O | 12 | n | n | 11 | n | 11 | n | 7.9 | n | n | n | n
Nn1c(SCc2cccc(F)c2)nnc1-c1ccncc1 | n | n | n | n | n | n | x | x | x | x | x | x
COC(=O)C1=C(C)N(CC2CC2)C(=NCCN2CCOCC2)NC1c1ccccc1 (configuration not stated) | x | x | n | x | x | x | x | x | x | x | x | x
